Results from ChEMBL document CHEMBL3988442, “University of Dundee, Small-Polar-MMV Screening Library” (2021).
The campaign covered roughly 85,000 compounds. About 440 (0.52%) showed an effect of 50% or more. Only a selection was taken, and strong results are over-represented in it overall.

Experiment: In vitro enzyme assay to detect hydrolysis of chlorophenol red-beta-D-[…] directly proportional to the number of Toxoplasma stably expressing beta-galactosidase
Assay type: functional, organism-based, Toxoplasma gondii
Design: scale not given: in the data most compounds retested in dose-response had high values

Structure (SMILES) | Percent Effect (10 µM) | Percent Effect (50 µM)
Cc1nn(C)c2c(=O)n(C(C)C)c(NCCc3ccccc3)nc12 | 81.01% | –
CC(C)n1cc(S(=O)(=O)N2CCCCCC2)cn1 | 51.25% | –
COC1CCN(C(=O)c2cccc(F)c2C)C1 (configuration not stated) | – | 32.95%
O=C1c2ccc(F)cc2C(=O)N1Cc1ccno1 | – | 5.807%
O=C(CCCNC(=O)C1CC1)Nc1cnn(-c2ccccc2Cl)c1 | 12.28% | –
CC(=O)Nc1cn[nH]c1 | – | -20.18%
CCN1C[C@H](NC(=O)c2ccc(Cl)s2)[C@@H](OC)C1 | – | 2.981%
Cc1cncc(C(N)=O)c1 | – | 97.16%
CN(C)CCCN(CCC#N)C(=O)c1ccccn1 | – | 5.806%
CCOc1ccc(CN2C(=O)CC(C)(C)C2=O)nc1 | 15.64% | –
Cc1noc(C)c1C(=O)NC1CCN(CC2CC2)CC1 | – | -0.3877%
NC1CCC(N2C(=O)CCC2=O)CC1 (configuration not stated) | – | 15.63%
CCNC(=O)c1cc2ccccc2n1C | – | -19.31%
COc1ccc(CNC(=O)C2=NN(c3ccc(C)cc3)C(=O)CN2)cc1 | -0.9855% | –
Cc1ccc(CN(CCCn2ccnc2)Cc2cccs2)s1.O=C(O)CC(O)(CC(=O)O)C(=O)O | 13.55% | –
Clc1ccccc1C1(c2ccnc(-c3ccncc3)n2)CCNCC1 | 16.95% | –
CC(NC(=O)NCCN1CCCCCC1=O)c1nncn1C (configuration not stated) | 3.231% | –
Cc1ccccc1-c1nnn(CC(O)CC(F)(F)F)n1 (configuration not stated) | – | -8.034%
COc1cccc(CO)c1C | – | -13.36%
CCC(=O)N1CCN(c2ncnc3c(C)nn(C)c23)CC1 | 7.071% | –
CN1N=C(C(=O)NC2CCCc3occc32)CCC1=O (configuration not stated) | – | 1.103%

Structure (SMILES) | Percent Effect (10 µM) | Percent Effect (50 µM)
CN(C)CC1CN(Cc2nc(-c3cccnc3)no2)CCO1 (configuration not stated) | 12.35% | –
CCn1ncnc1C(C)NC(=O)c1cc(Cl)ccc1F (configuration not stated) | – | 1.166%
CCC(=O)N(c1ccc(Cl)cc1)C1C=CS(=O)(=O)C1 (configuration not stated) | – | -0.8656%
NC1CCN(c2ccccc2F)CC1 | – | -9.36%
CSc1cccc(F)c1CN | – | 2.771%
Cc1nc(N2CCN(C(=O)C3CCCC3)CC2)c2c(n1)c(C)nn2C | -37.24% | –
Cn1cc(C(O)CN)cn1 (configuration not stated) | – | 1.018%
O=C1NCCN(C(=O)c2ccc(Br)o2)C1c1cccs1 (configuration not stated) | – | 99.65%
Cl.NCCC(=O)Nc1ccc(-c2ccccc2)cc1 | 10.41% | –
CC(C)(C)c1nccc(C2(c3ccccc3Cl)CCNCC2)n1 | 94.8% | –
CCCn1ncc(-c2ccnc(NC3CC(C)(C)NC(C)(C)C3)n2)c1C | 50.73% | –
CCC(C#N)NC(=O)c1ccc(Oc2cccnc2)cc1 (configuration not stated) | -3.821% | –
Cn1nc(CNC(=O)C2CC2)cc1C1CC1 | -6.984% | –
COc1c(C(=O)NCC(C)C)nnn1Cc1ccccc1 | 74.28% | –
c1cn(C2CCNC2)nn1 (configuration not stated) | – | -13.42%
CNc1ncc2c(n1)CN(CCc1ccccc1)C2=O | -25.26% | –
CNCCCOC(C)C | – | -2.494%
COCCN1CCC(c2ccn[nH]2)CC1 | – | -6.586%
N#Cc1ccc(NCc2cccc(OCC3CCCO3)c2)nc1 (configuration not stated) | -17.65% | –
CC(C)=CCN1CCOC(Cn2nc(C)cc2C)C1 (configuration not stated) | 97.95% | –
CC[C@H](C)[C@H](N)C(=O)NC | – | -8.555%

Structure (SMILES) | Percent Effect (10 µM) | Percent Effect (50 µM)
CCN(CCN(C)C)C(=O)c1cn(CCN)nn1 | – | 2.797%
O=C(c1ccc(-c2ccc(O)nc2)s1)N1CCSCC1 | 61.48% | –
CCC(C)Oc1ccc(CNCCNS(C)(=O)=O)cc1Cl (configuration not stated) | 19.69% | –
COc1ccc(C2NC(=O)c3cccnc3N2)cc1F (configuration not stated) | – | 6.983%
NC(=O)C1CCN(CC(=O)Nc2ccc(F)cc2)CC1 | – | -2.359%
CCC(CO)Nc1ncc(C(F)(F)F)cc1Cl (configuration not stated) | – | -11.03%
CCNC(=O)[C@@H]1C[C@H](N)CN1c1cc(C(F)(F)F)nc(N2CCCC2)n1 | 3.581% | –
CCN(CCNS(=O)(=O)C1CCOCC1)C(=O)OC(C)(C)C | 6.938% | –
CCS(=O)(=O)N(CCc1cccs1)CC(=O)NC | – | 65.25%
CN(Cc1ccccc1)C(=O)CN1CCCC(Cn2cncn2)C1 (configuration not stated) | -36.27% | –
CC(Cc1ccco1)NS(=O)(=O)N1CCCCCC1 (configuration not stated) | -1.07% | –
NCc1ccc(CN2CCCC2=O)cc1 | – | -14.5%
c1cnc(-c2nn3c(CN4CCCCC4)nnc3s2)cn1 | 70.51% | –
CC(Sc1n[nH]c(-c2ccccn2)n1)C(=O)N(C)C (configuration not stated) | – | 2.084%
COc1ccc(N2CCCN(CC(=O)N3CCNC(=O)C3)CC2)cc1 | -0.2401% | –
O[C@@H]1CN(Cc2ccccc2)C[C@@H]1O | – | 8.775%
Cc1ccc(OCCNC(=O)CN2CSCC2=O)cc1 | – | -3.002%
CC(C)(C(=O)N1CC[C@@H](O)C1)c1ccccc1 | – | -3.951%
Cc1noc(CN(C)Cc2cncn2C(C)C)n1 | – | -12.13%
O=C1NC(c2cc[nH]n2)Nc2ncccc21 (configuration not stated) | – | -9.997%
